# Many of the other results were omitted from the sample, so hits are more common in it than they were.
# BoNT-A LC inh2: BoNT/A light chain protease inhibitors, primary screen, biochemical, flow cytometry, MLPCN library. AID 588499, 2011. hit rate 0.17% among 360,000. multiplex microsphere protease substrate cleavage. inhibition, % at 10 µM. Botulinum neurotoxin type A light chain protease (Clostridium botulinum A str. ATCC 3502)
# Anthrax LF inh2: Bacillus anthracis LF protease inhibitors, primary screen, biochemical, multiplex microsphere, MLPCN library; AID 588501, 2011; hit rate 0.12% among 360,000; Lethal factor (Bacillus anthracis), P15917; multiplex microsphere protease cleavage assay; inhibition, % at 10 µM
# BoNT-F LC inh: BoNT/F light chain protease inhibitors, primary screen, biochemical, flow cytometry, MLPCN library. Botulinum neurotoxin type F light chain protease (Clostridium botulinum). Multiplex microsphere protease cleavage assay. inhibition, % at 10 µM. hit rate 0.22% among 360,000; in the data active = inhibition above about 35%, passing the limit was not always enough; inconclusive = no clear call, values can overlap the other calls
# TcdB GH inh: TcdB glycohydrolase inhibitors, primary screen, biochemical, single point, plate reader; inhibition, % at 9.99 µM; TcdB glycohydrolase enzymatic assay; hit rate 0.24% among 350,000; AID 652162, 2013; in the data active = inhibition above about 10%
# Autofluor counter: flagged as autofluorescent in microsphere protease counterscreen | hit rate 3.1% among 360,000 | compound autofluorescence counterscreen, microsphere flow cytometry; hits give high values | fluorescence intensity (no concentration beside the values); in the data active = fluorescence intensity above about 16000; inconclusive = no clear call, values can overlap the other calls
# A number is an active result; n = inactive; u = inconclusive; x = not tested or not shown. Rule as the data show it, unless noted: active = inhibition above about 30%; inconclusive = no clear call, values can overlap the other calls; inactive = below that.
SMILES,BoNT-A LC inh2,Anthrax LF inh2,BoNT-F LC inh,TcdB GH inh,Autofluor counter
Cn1c(=O)c2c(nc(NCc3ccc4c(c3)OCO4)n2Cc2ccccc2Cl)n(C)c1=O,n,n,n,x,17237
CCOC(=O)c1nnn(-c2nonc2N)c1CN1CCCC1,n,n,n,n,n
Cc1ccccc1C(=O)N/N=C/c1ccncc1,u,n,n,x,19987
CCOC(=O)c1sc(NS(=O)(=O)c2ccccc2)nc1C,n,n,n,n,n
COc1ccc(-c2ccc(C#N)c(OC)n2)cc1,n,n,n,n,n
COc1ccccc1N1CCN(C(=O)c2cc(-c3ccc(Cl)cc3)on2)CC1,n,n,n,x,24151
COc1ccc(-c2nnc(SCCC(=O)O)n2-c2ccccc2)cc1OC,n,n,n,n,25005
CO[C@@H]1CN(C)C(=O)c2ccc(NS(C)(=O)=O)cc2OC[C@H](C)N(Cc2cccnc2)C[C@H]1C,x,x,x,n,x
Cn1c(=O)c2c(nc(SCCCO)n2Cc2ccccc2Cl)n(C)c1=O,n,n,n,x,16181
CCn1c(C)cc(C)c(C#N)c1=O,n,n,n,n,n
Cc1ccc(-n2c(C(C)n3nc(C)c([N+](=O)[O-])c3C)n[nH]c2=S)cc1 (stereo unspecified),n,n,n,x,19726
O=C(C[C@@H]1CC[C@H]2[C@@H](COC[C@@H](O)CN2C(=O)c2ccc(F)cc2)O1)N1CCOCC1,x,x,x,n,x
CCn1c(SCC(=O)OC)nnc1-c1ccncc1,n,n,n,x,n
C[C@H](CO)N1C[C@H](C)[C@@H](CN(C)S(=O)(=O)c2cccs2)OCCCC[C@H](C)Oc2ccc(NC(=O)c3ccncc3)cc2C1=O,x,x,x,n,x
CC(C)Cc1nnc(NC(=O)CCC(=O)NCc2ccccc2Cl)s1,n,n,n,12.7,n
C[C@H](CO)N1C[C@H](C)[C@H](CN(C)C(=O)c2cccc(F)c2)Oc2ncc(-c3cccnc3)cc2C1=O,x,x,x,n,x
O=C(CN(Cc1cccs1)C(=O)CNS(=O)(=O)c1ccccc1)NCc1ccco1,n,n,n,x,n
CCCCNC(=S)NNC(=O)c1ccco1,n,n,n,x,16637
C[C@H]1CN([C@@H](C)CO)C(=O)c2cc(/C=C/c3ccccc3)cnc2O[C@@H]1CN(C)S(=O)(=O)c1ccccc1,x,x,x,n,x
C[C@H](CO)N1C[C@H](C)[C@H](CN(C)Cc2ccncc2)Oc2ccc(NS(=O)(=O)c3cn(C)cn3)cc2CC1=O,x,x,x,n,x
Cn1cnnc1SCC(=O)Nc1ccc2nc(SCc3ccccc3Cl)sc2c1,u,n,n,n,25037
CCn1c(Cc2ccccc2)nnc1SCC(=O)Nc1nc(C)cs1,n,n,n,x,n
CC1CCCCN1C(=O)CSc1nc2ccccc2[nH]1 (stereo unspecified),n,n,n,n,n
COc1ccc(CCNC(=O)Cn2cnc3c(cnn3-c3ccccc3Cl)c2=O)cc1OC,n,n,n,x,21068
CCCN1[C@@H]2c3ccc(C4=CCCCC4)c(=O)n3C[C@@H]2[C@@H](CO)[C@@H]1C(=O)NCCCN(C)C,x,x,x,n,x
SMILES,BoNT-A LC inh2,Anthrax LF inh2,BoNT-F LC inh,TcdB GH inh,Autofluor counter
COC(=O)C(C)Sc1nnc(-c2ccncc2)o1 (stereo unspecified),u,n,n,n,21757
Cc1cccc(S(=O)(=O)N[C@@H]2CC[C@H](CCNC(=O)CCN3CCCCC3)O[C@H]2CO)c1,x,x,x,n,x
Cn1c(=O)c(-c2ccccc2)nc2ccccc21,n,n,n,x,20471
C[C@@H]1CN([C@H](C)CO)C(=O)c2cc(NC(=O)Cn3cnnn3)ccc2O[C@H]1CN(C)C(=O)Nc1ccc(C(F)(F)F)cc1,x,x,x,n,x
C[C@H]1CN([C@@H](C)CO)S(=O)(=O)c2ccc(-c3cccc(F)c3)cc2O[C@@H]1CN(C)S(=O)(=O)c1ccccc1,x,x,x,n,x
C[C@@H]1CN([C@H](C)CO)C(=O)Cc2cc(NS(=O)(=O)c3cccs3)ccc2O[C@@H]1CN(C)S(C)(=O)=O,x,x,x,n,x
COc1ccc(NC(=O)N[C@@H]2CC[C@@H](CCn3cc(-c4ccccn4)nn3)O[C@H]2CO)cc1,x,x,x,n,x
CCCn1nc(NC(=O)C2CCCO2)c2cc3cc(C)ccc3nc21 (stereo unspecified),n,n,n,x,21148
COc1cccc(-c2csc(N3CCN(Cc4ccccc4)CC3)n2)c1,n,n,n,x,24520
O=C(NNC(=O)c1ccc(SCC2CCCO2)c([N+](=O)[O-])c1)c1ccc(Cl)c([N+](=O)[O-])c1 (stereo unspecified),n,n,n,x,21281
Cc1cccc(NC(=S)NNC(=O)CCn2cc(C)cn2)c1,u,n,n,n,22732
O=S(=O)(Cc1ccccc1)Nn1cnnc1,n,n,n,n,22495
CCc1nc2sc3ccccc3c(=O)c2c(=O)n1CCOC,n,n,n,x,19591
CC(C)(C)C(=O)N(CCN(C(=O)C(C)(C)C)c1ccccc1)c1ccccc1,n,n,n,x,23201
CC(C)Nc1oc(Cc2cccc3ccccc23)nc1C#N,u,n,n,n,24202
CO[C@H](CN(C)S(=O)(=O)c1ccccc1)[C@H](C)CN(Cc1ccccc1Cl)[C@@H](C)CO,x,x,x,n,x
C[C@H](CO)N1C[C@H](C)[C@@H](CN(C)C)Oc2ccc(NC(=O)C3CCCCC3)cc2CC1=O,x,x,x,n,x
CC(=O)Nc1ccc(SCC(=O)N(CCC#N)c2ccc(C)cc2)cc1,n,n,n,x,16531
COc1ccc(C(=O)N2CCCC(c3nc(-c4cccs4)no3)C2)cc1OC (stereo unspecified),n,n,n,n,25010
O=C(NCCc1ccccc1)c1ccc2nc(-c3ccco3)c(-c3ccco3)nc2c1,n,n,n,x,n
COc1cccc(-c2nnn(CCC(=O)O)n2)c1,u,n,n,x,19600
Cc1cc(S(=O)(=O)NCC(C)C)ccc1OCC(=O)N1CCOCC1,n,n,u,x,n

# Bioassay records from PubChem.
